Source: PubChem BioAssay (NCI)
This is part of a sample that, as a whole, favours compounds with a hit. Of some 83,000 tested, about 20% had one in any assay.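 Testing used 96-well plates and a 48-hour single-concentration exposure. Example: -40 means 40% of the starting cells died.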 A number with no mark means an inactive call. Active and inactive are the calls of the source. How the source made its calls: active means growth percent below 10; inactive means the rest.

Tests used:
Assay in all cases: NCI-60 one-dose screen, 48 h (100 = growth as untreated, 0 = no growth, -100 = all killed)
Settings in all cases: 10 µM unless noted
[1] = system: NCI-H23 lung
[2] = system: NCI-H226 lung
[3] = system: NCI-H322M lung
[4] = system: HOP-62 NSCLC
[5] = system: NCI-H460 lung
[6] = system: HOP-92 NSCLC
[7] = system: NCI-H522 lung
[8] = system: 786-0 renal
[9] = system: COLO 205 colon
[10] = system: DU-145 prostate
[11] = system: MALME-3M melanoma
[12] = system: MDA-MB-231 breast
[13] = system: RXF 393 renal
[14] = system: SF-268 CNS
[15] = system: SF-295 CNS
[16] = system: SF-539 CNS
[17] = system: UACC-257 melanoma
[18] = system: M14 melanoma
[19] = system: K-562 leukemia
[20] = system: A549/ATCC NSCLC

Row | SMILES | growth [1] [%] | growth [2] [%] | growth [3] [%] | growth [4] | growth [5] | growth [6] | growth [7] | growth [8] | growth [9] | growth [10] | growth [11] | growth [12] | growth [13] | growth [14] [%] | growth [15] | growth [16] | growth [17] | growth [18] | growth [19] | growth [20]
1 | COc1cc(/C=C\c2cc(OC)c(OC)c(OC)c2)cc(NC(=O)/C=C/c2cc(OC)c(OC)c(OC)c2)c1OC | 27.8 | 66.6 | 66.8 | 63.7% | 55.7% | 45% | 23.3% | 51.6% | 38.2% | 78% | 48.7% | 51.3% | 28.7% | 72.6 | 32.6% | 56.4% | 68.4% | 37.9% |  | 
2 | O=S(=O)(NCCNc1nccc(-c2c(-c3cccc(F)c3)nc3sccn23)n1)c1ccc(Br)cc1 | 72.6 | 41.2 | 61 | 83.3% | 27.8% | 76.7% | 62.6% | 50.6% | 36.4% | 52.5% | 71.1% | 69.7% | 72.7% | 53 | 58.7% | 76.4% | 82% | 52.3% | 38.7% | 
3 | O=C(O)c1ccc(-c2nn(-c3ccc(C(F)(F)F)cc3)cc2CNc2ccc(Oc3ccccc3)cc2)cc1 | 91.7 | 86.8 | 70.8 | 103% | 87.4% |  | 80.2% | 93.4% | 111% | 95.5% | 107% | 91.4% | 88.4% | 79.5 | 72.7% | 89.6% | 102% | 84.6% | 65.3% | 47.9%
4 | CN1CCN(CCNc2nccc(-c3c(-c4cccc(O)c4)nc4sccn34)n2)S1(=O)=O | 46.1 | 100 | 70.2 | 79.3% | 57.3% | 49% | 46.2% | 93.2% | 17.6% | 56.5% | -20% (active) | 24.3% | 39.2% | 85.6 | 95.9% | 79.9% | -10.6% (active) | -4.02% (active) |  | 
5 | C=C1C(=O)O[C@H]2[C@H]1CC/C(CNC(=O)c1cccc3ccccc13)=C\CC[C@@]1(C)O[C@@H]21 | 70.1 | 78 | 90.5 | 93.1% | 78.6% | -11% (active) | -46.7% (active) | 32.2% | 28.5% | 33.8% | 36.2% | 34.1% | 27.5% | 63.1 | 85.9% | 59.7% | 66.2% | 38.2% |  | 
6 | O=S(=O)(NCCCNc1nccc(-c2c(-c3cccc(F)c3)nc3sccn23)n1)c1cccc2ccccc12 | 66.2 | 36.8 | 81.6 | 80.7% | 19.8% |  | 56.3% | 52.9% | 21.5% | 49.9% | 78.7% | 4.05% (active) | 62.9% | 44.5 | 34.6% | 72.8% | 72.9% | 42.7% | 15.2% | 45.6%
7 | COc1ccccc1/C(C)=N/NC(=O)CSc1nc2ccccc2c(=O)n1Cc1ccc(S(N)(=O)=O)cc1 | 96.7 | 95.5 | 90 | 93.5% | 100% |  | 82.1% | 97.3% | 119% | 108% | 103% | 96.6% | 95.9% | 89.2 | 93.9% | 94.4% | 95.4% | 108% | 98.2% | 95.2%
8 | Cc1cccc(NC(=O)Nc2ccc(-n3cnc4cc(-c5ccc(O)cc5)ccc43)cc2)c1 | 27.7 | 62.6 | 69.8 | 39.3% | 9.07% (active) |  | 6.16% (active) | 36.2% | 69.1% | 33.9% | 28.4% | 47.3% | 58.4% | 42.3 | 18.4% | 29.1% | 32.3% | 21.4% | 14.2% | 24.9%
9 | Cc1c(C)c([N+](=O)[O-])c(C)c([N+](=O)[O-])c1C | 116 | 108 | 115 | 121% | 112% | 79.2% | 77.2% | 95.4% | 122% | 104% | 111% | 101% | 108% | 106 | 97.6% | 107% | 105% |  |  | 
10 | CC(=O)Oc1ccc(/C=N/NC(N)=S)nc1 | 37.8 | 32.1 | 92.8 | 74.5% | 96.4% | 63.9% | 74.5% | 53.3% | 92.7% | 81.5% | 97.8% | 87.1% | 34.7% | 66.5 | 104% | 20.4% | 81.4% | 58.2% |  | 
11 | COc1cc(CC(=O)c2ccc(O)c(OC)c2)ccc1O | 103 | 81.9 | 89.6 | 91.4% | 100% |  | 88.4% | 104% | 107% | 108% | 107% | 88.6% | 102% | 102 | 98.9% | 103% | 80.1% | 102% | 89.1% | 79.5%
12 | CCCCCCOc1ccc(/C=N/Nc2cc(C)nc3ccc(Cl)cc23)cc1 | 68.3 | 87.8 | 14.6 | -51.6% (active) | -80% (active) | 69.5% | -42.9% (active) | -82.2% (active) | -48.4% (active) | -49% (active) | -48.7% (active) | -79.9% (active) | -94.3% (active) | 69.9 | -84.3% (active) | -86.5% (active) | 116% | 2.01% (active) | -20.4% (active) | 
13 | Nc1c(C(=O)Nc2ccnc3ccccc23)sc2nc3c(cc12)CN(Cc1ccccc1)CC3 | 70.3 | 53.1 | 90.3 | 111% | 87.4% |  | 70.1% | 66.3% | 97.3% | 85.6% | 96% | 67.7% | 96.1% | 87.8 | 75.2% | 99.1% | 78.8% | 41.9% | 38.5% | 85.1%
14 | O=C(Nc1ccc(-c2ccc3c(c2)NC(=O)/C3=C\c2ccc[nH]2)cc1)NC1CC1 | 55.1 | 101 | 80.2 | 113% | 59.8% |  | 89.6% | 110% | 115% | 103% | 105% | 101% | 99.1% | 103 | 90.8% | 71.5% | 117% |  | 92.5% | 102%
15 | CCCCCOc1ccc(/C=N/Nc2cc(C)nc3ccc(Cl)cc23)cc1 | 62.5 | 88 | 44.3 | 29.7% | -63.1% (active) |  | -30.6% (active) | -85.2% (active) | -55.9% (active) | 5.9% (active) | -63.8% (active) | -77.3% (active) | -85.5% (active) | 72 | -86% (active) | -78.2% (active) | 99.2% | -15.4% (active) | -33% (active) | -8.41% (active)
16 | COc1cc(NCCCCCNC(C)(C)C)c2ncccc2c1 | 93.1 | 86.5 | 93.3 | 92.7% | 111% | 79.4% | 67.8% | 95.6% | 110% | 112% | 107% | 89.8% | 97.4% | 105 | 77.5% | 99.7% | 133% | 104% |  | 
